# Source: PubChem BioAssay
# Active and inactive are the calls of the source.
# Columns and labels:
# [1] = binders of probe aFSTL3 on microarray, primary screen, stem cell growth factor project, biochemical, small-molecule microarray, fluorescence 635/667 (AID 1064); conditions: higher = more signal;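 further: measures binding of the biotinylated anti-FSTL3 antibody to printed compounds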
# [2] = binders from COS7 lysate, DM2A8 probe, primary screen, torsin A project, cell lysate, small-molecule microarray, fluorescence 635/667 (AID 1065); conditions: higher = more signal, COS7 lysate expressing mutant human TOR1A
# [3] = binders of probe aFGF2 on microarray, primary screen, stem cell growth factor project, biochemical, small-molecule microarray, fluorescence 635/667 (AID 1067); conditions: higher = more signal;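 further: measures binding of biotinylated aFGF2 protein to printed compounds on slides; z-score merges feature fluorescence and signal-to-noise across triplicate slides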
# [4] = binders of probe aFGF10 on microarray, primary screen, stem cell growth factor project, biochemical, small-molecule microarray, fluorescence 635/667 (AID 1071); conditions: higher = more signal;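 further: score merges 667 nm spot intensity and signal to noise from triplicate slides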
# [5] = molecular target: Neurogenic locus notch homolog protein 2 (Homo sapiens) (UniProt Q04721); test: Notch2 binders on small-molecule microarrays, primary screen, biochemical, small-molecule microarray, 635 nm fluorescence, stem cell growth factors (AID 1073); conditions: Notch2 binding, higher = more signal
# [6] = molecular target: Pro-neuregulin-1, membrane-bound isoform (Homo sapiens) (UniProt Q02297); test: NRG1 binders on small-molecule microarrays, primary screen, psychiatric disease protein project, biochemical, small-molecule microarray, fluorescence 635/667 (AID 1075); conditions: NRG1 binding, 635 nm fluorescence, higher = more signal;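 further: score combines 667 nm spot fluorescence with signal to noise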
# Sequence of Pro-neuregulin-1, membrane-bound isoform (Homo sapiens) (Q02297 whole entry, looked up, the tested form may be a part, canonical isoform): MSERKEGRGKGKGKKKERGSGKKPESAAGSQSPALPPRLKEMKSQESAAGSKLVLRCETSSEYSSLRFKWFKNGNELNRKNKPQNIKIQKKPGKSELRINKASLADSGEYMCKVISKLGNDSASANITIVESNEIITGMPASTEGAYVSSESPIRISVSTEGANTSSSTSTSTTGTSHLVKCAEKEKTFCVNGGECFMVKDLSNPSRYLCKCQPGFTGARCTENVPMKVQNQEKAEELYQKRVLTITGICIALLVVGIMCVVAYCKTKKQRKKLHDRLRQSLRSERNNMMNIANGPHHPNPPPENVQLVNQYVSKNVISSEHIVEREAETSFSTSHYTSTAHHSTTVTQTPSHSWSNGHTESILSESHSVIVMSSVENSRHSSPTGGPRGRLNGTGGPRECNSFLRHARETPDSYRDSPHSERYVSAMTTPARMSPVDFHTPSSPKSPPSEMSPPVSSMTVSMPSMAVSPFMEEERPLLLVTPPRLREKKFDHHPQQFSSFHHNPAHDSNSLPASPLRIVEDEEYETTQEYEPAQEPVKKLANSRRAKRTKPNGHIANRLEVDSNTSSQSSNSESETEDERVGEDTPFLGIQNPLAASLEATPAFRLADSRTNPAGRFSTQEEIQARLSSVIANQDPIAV
# [7] = system: Neuregulin-1 EGF-like domain; test: binders of neuregulin-1 EGF-like domain, primary screen, biochemical, small-molecule microarray, 635 nm fluorescence (AID 1081); conditions: small-molecule microarray binding, higher = more signal;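 further: binding of the protein to compounds printed on small-molecule microarray slides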
# [8] = FRG1 promoter luciferase signal modulators, primary screen, FRG1 inhibition for FSHD, cell-based, C2C12 myotubes, firefly/Renilla luciferase, luminescence (AID 1084); conditions: higher = more signal, called active from +8 up or from −8 down
# [9] = binders of probe aFST on microarray, primary screen, stem cell growth factor project, biochemical, small-molecule microarray, fluorescence 635/667 (AID 1086); conditions: higher = more signal;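 further: score merges 667 nm fluorescence with signal-to-noise of each printed compound spot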
# [10] = binders of probe aHhip on microarray, primary screen, stem cell growth factor project, biochemical, small-molecule microarray, fluorescence 635/667 (AID 1087); conditions: higher = more signal;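 further: score merges spot fluorescence at 667nm with spot signal to noise ratio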
# [11] = system: PRMT1 (protein arginine N-methyltransferase 1); test: PRMT1 binders on small-molecule microarrays, primary screen, biochemical, small-molecule microarray, 635 nm fluorescence (AID 1088); conditions: small-molecule microarray binding, higher = more signal;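 further: binding of Prmt1 protein to compounds spotted on small-molecule microarray slides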
# [12] = yeast growth modulation, basal conditions, primary screen, YJM789 clinical isolate, OD600, 24 h (AID 1089);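 further: growth of clinical yeast isolate S. cerevisiae YJM 789 seeded 1000 cells per well; test concentration not given here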; conditions: S. cerevisiae YJM789 growth, higher = more signal, called active from +8 up or from −8 down
# [13] = fission yeast growth modulation, primary screen, strain 972, OD600, 24 h, no modulator (AID 1090);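 further: basal condition with compound alone and no growth modifier present; test concentration not given here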; conditions: S. pombe 972 growth, higher = more signal, called active from +8 up or from −8 down
# [14] = S. cerevisiae growth modulation with rapamycin, primary screen, strain BY4716, OD600, 96 h (AID 1091); conditions: higher = more signal, called active from +8 up or from −8 down; further: test concentration not given here
# [15] = molecular target: Torsin-1A-interacting protein 2 (Homo sapiens) (UniProt Q8NFQ8); test: LULL1 binders on small-molecule microarray, primary screen, cell lysate, human LULL1 lysate, 635/667 nm fluorescence (AID 1092); conditions: hLULL1 lysate binding, 635 nm fluorescence, higher = more signal;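 further: probe is lysate of COS7 cells overexpressing human LULL1; score merges per-feature 667 nm fluorescence with signal-to-noise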
# Sequence of Torsin-1A-interacting protein 2 (Homo sapiens) (Q8NFQ8 whole entry, looked up): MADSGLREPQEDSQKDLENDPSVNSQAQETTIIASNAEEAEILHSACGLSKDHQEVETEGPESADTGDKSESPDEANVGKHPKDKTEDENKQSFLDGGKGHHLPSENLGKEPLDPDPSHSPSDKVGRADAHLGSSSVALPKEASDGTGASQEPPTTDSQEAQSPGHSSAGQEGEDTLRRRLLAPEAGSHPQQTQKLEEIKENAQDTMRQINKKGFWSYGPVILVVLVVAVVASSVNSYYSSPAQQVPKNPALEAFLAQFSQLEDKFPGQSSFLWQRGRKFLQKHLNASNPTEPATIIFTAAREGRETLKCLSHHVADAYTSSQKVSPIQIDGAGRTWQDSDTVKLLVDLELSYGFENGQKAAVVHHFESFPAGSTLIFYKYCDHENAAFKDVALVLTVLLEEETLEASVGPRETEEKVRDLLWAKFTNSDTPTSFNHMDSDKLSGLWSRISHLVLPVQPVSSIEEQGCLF
# [16] = E. coli growth modulation, two-sided OD650, primary screen, E. coli filamentation project, strain DRC41, 24 h (AID 1093); conditions: OD650, 24 h, higher = more signal, called active from +8 up or from −8 down;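 further: MC1000 strain lacking acrAB efflux and sulA so SOS filamentation is blocked; test concentration not given here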
# [17] = small-molecule microarray binders of probe aLefty2, primary screen, biochemical, biotinylated probe, 635/667 nm fluorescence (AID 1094); conditions: higher = more signal;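 further: score merges spot fluorescence near 667 nm with spot signal-to-noise ratio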
# [18] = system: Noggin (protein binding on small-molecule microarray); test: Noggin binders on small-molecule microarray, primary screen, biochemical, 635/667 nm fluorescence (AID 1095); conditions: 635 nm fluorescence, higher = more signal;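 further: score merges 667 nm feature fluorescence with signal to noise over triplicate slides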
# [19] = molecular target: Neurogenic locus notch homolog protein 3 (Homo sapiens) (UniProt Q9UM47); test: NOTCH3 binders on small-molecule microarray, primary screen, biochemical, 635/667 nm fluorescence (AID 1096); conditions: NOTCH3 binding, 635 nm fluorescence, higher = more signal
# Sequence of Neurogenic locus notch homolog protein 3 (Homo sapiens) (Q9UM47 whole entry, looked up): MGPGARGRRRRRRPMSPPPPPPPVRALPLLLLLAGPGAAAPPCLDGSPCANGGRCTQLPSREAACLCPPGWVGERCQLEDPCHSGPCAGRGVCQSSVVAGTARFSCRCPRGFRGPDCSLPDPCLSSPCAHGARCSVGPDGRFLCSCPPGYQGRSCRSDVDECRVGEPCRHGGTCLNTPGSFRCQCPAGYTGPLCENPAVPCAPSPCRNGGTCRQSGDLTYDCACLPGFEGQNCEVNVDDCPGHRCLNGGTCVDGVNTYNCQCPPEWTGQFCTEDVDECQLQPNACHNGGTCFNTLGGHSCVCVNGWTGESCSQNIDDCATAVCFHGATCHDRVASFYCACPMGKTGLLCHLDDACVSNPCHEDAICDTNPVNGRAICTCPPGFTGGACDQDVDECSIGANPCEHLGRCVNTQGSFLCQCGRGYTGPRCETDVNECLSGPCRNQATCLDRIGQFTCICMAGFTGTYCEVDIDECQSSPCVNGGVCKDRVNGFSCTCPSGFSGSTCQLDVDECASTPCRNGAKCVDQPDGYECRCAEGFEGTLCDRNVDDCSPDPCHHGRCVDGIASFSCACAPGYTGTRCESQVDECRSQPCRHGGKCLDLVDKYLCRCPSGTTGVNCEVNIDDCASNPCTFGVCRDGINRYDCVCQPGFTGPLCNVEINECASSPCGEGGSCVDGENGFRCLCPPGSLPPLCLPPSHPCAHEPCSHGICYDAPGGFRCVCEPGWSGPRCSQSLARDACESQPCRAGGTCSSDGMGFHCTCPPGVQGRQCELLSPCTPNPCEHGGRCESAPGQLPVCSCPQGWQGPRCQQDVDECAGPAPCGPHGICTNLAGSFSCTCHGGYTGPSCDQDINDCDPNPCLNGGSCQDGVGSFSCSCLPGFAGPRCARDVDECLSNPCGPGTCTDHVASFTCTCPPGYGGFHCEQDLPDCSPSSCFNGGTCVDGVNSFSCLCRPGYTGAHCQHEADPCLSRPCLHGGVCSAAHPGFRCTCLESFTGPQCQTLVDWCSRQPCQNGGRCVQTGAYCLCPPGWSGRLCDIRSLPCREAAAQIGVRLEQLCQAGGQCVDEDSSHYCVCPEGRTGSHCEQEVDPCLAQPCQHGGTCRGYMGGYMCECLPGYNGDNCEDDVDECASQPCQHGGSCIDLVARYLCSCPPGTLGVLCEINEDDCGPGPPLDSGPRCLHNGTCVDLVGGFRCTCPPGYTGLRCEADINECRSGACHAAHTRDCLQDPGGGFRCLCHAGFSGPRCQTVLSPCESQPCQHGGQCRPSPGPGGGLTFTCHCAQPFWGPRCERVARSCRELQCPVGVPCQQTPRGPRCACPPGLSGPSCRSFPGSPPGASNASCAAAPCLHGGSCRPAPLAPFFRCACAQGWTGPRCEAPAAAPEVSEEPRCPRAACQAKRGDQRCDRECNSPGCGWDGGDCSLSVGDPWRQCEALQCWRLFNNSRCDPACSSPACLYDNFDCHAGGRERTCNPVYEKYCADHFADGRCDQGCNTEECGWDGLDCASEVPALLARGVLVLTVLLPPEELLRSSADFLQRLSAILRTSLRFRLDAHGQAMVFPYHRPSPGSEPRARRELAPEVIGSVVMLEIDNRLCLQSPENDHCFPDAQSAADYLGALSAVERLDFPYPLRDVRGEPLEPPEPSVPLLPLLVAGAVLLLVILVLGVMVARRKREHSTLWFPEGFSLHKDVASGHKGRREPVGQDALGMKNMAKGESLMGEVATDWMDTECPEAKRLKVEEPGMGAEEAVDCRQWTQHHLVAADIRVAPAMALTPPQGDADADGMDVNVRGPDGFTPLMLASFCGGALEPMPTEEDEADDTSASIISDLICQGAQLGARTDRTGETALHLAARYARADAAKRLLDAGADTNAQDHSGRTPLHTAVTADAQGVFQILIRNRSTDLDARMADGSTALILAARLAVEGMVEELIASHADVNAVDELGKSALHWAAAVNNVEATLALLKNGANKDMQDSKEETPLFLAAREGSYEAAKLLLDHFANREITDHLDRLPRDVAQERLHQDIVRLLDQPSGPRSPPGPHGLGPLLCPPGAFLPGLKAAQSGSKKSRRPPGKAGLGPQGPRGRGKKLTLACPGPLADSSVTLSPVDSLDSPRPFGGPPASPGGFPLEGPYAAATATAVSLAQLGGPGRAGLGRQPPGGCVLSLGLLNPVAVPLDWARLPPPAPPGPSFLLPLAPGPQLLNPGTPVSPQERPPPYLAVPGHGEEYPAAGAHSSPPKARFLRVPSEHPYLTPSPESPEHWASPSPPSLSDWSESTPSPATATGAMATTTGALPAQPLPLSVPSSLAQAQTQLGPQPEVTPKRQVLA
# [20] = small-molecule microarray binders of probe aEGFR, primary screen, biochemical, biotinylated probe, 635/667 nm fluorescence (AID 1097); conditions: higher = more signal;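 further: probe is a biotinylated anti-EGFR antibody binding compounds printed on slides; score combines fluorescence near 667 nm and signal to noise of each spot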
SMILES,composite z-score [1],composite z-score [2],composite z-score [3],composite z-score [4],composite z-score [5],composite z-score [6],composite z-score [7],z-score [8],composite z-score [9],composite z-score [10],composite z-score [11],z-score [12],z-score [13],z-score [14],composite z-score [15],z-score [16],composite z-score [17],composite z-score [18],composite z-score [19],composite z-score [20]
COC(=O)[C@@H]1CC[C@H](C)[C@@H](c2ccc(C)cc2)N1C(=O)c1ccc(C=NOC(C)CN2CCCCc3nc(C)c(C)cc32)cc1 (stereo not given in full),0.145,-0.859,-0.0959,0.233,-0.199,0.131,0.312,0.204 (inactive),0.165,0.226,-0.066,-0.632 (inactive),-11.8 (active),0.325 (inactive),-0.0101,0.829 (inactive),-0.0332,0.149,-0.145,-0.0929
COC(=O)[C@H](C)NC(=O)CCC1CC(OC(=O)NCCc2ccc(F)cc2)CC2(CCCC(COC(=O)NCCc3ccc(Cl)cc3)O2)O1 (stereo not given in full),-0.655,1.39,-0.0579,0.812,1.15,0.691,0.595,1.11 (inactive),0.393,-0.0672,1.24,0.86 (inactive),0.812 (inactive),1.2 (inactive),2.39,0.126 (inactive),-0.0237,0.244,1.12,-0.0989
COc1ccc([Si](C)(C)[C@@H]2[C@@H](CCO)O[C@]3(C(=O)N(Cc4ccc(NC(C)=O)cc4)c4ccccc43)[C@H]2C)cc1,-0.189,1.05,-0.0049,1.18,1.47,1.66,1.24,-4.04 (inactive),0.17,0.0373,1.55,2.99 (inactive),0.282 (inactive),34.6 (active),2.7,1.44 (inactive),0.0325,1.48,0.949,0.492
COCCOC(=O)N1C(=O)[C@@]2(c3cc(C#CCNC(N)=O)ccc31)[C@H](c1ccccc1OCCO)N1[C@H](c3ccccc3)[C@H](c3ccccc3)OC(=O)[C@H]1[C@@H]2C(=O)N1CCN(c2ncccn2)CC1,0.202,1,0.0019,1.15,1.27,1.27,0.955,-1.69 (inactive),0.141,-0.0618,1.44,-0.0197 (inactive),2.11 (inactive),3.85 (inactive),2.22,0.961 (inactive),0.065,0.43,0.572,-0.0271
C=C(/C(=C/C[C@H](OC(=O)c1ccncc1)c1ccc(OCCO)cc1)c1cnc2ccccc2c1)C(C)C,-0.185,0.727,-0.047,1.09,1.29,0.7,1.13,1.66 (inactive),0.552,-0.0296,1.55,-0.442 (inactive),-1.82 (inactive),0.706 (inactive),1.12,-0.13 (inactive),-0.0985,1.48,1.03,-0.0251
Cc1ccc(S[C@]2(C(=O)O)CC(=O)N(Cc3ccccc3)[C@@H]2c2ccc(CO)cc2I)cc1,0.481,-0.421,-0.0494,-0.333,-0.143,1.8,1.03,-0.406 (inactive),-0.255,-0.0994,0.135,-0.866 (inactive),-1.17 (inactive),1.29 (inactive),1.28,-0.104 (inactive),-0.103,-0.404,-0.683,-0.261
C=C(/C(=C/C[C@@H](OC(=O)c1ccncc1)c1ccc(OCCO)cc1)c1cnc2ccccc2c1)C(C)C,-0.342,-0.0128,-0.186,0.128,0.772,0.562,0.694,-2.27 (inactive),0.201,0.0206,1.55,-24.8 (active),-20.4 (active),-4.32 (inactive),0.65,1.23 (inactive),-0.0262,1.65,1.07,-0.0949
CCCNC(=O)[C@@H]1c2ccccc2C(=O)N(Cc2ccccc2Cl)[C@H]1c1ccc(CO)cc1,0.198,0.274,0.0336,0.633,1.17,0.963,1.21,-1.18 (inactive),0.703,-0.216,1.55,-0.0545 (inactive),-0.64 (inactive),0.152 (inactive),2.47,2.2 (inactive),0.102,0.751,1.05,0.116
C[C@@H]1C=CCC(=O)OC[C@H](C)C(=O)N2CCC[C@H]2C(=O)OC1,-0.586,2.45,-0.178,0.349,0.285,-0.824,1.04,0.465 (inactive),0.165,-0.0296,1.54,-0.407 (inactive),0.334 (inactive),0.356 (inactive),0.0414,0.325 (inactive),-0.0971,1.7,0.677,0.228
C[C@H]1CC[C@@H](C(=O)O)N[C@@H]1c1ccc(C#CCN(C)C)cc1,-0.326,0.451,-0.0943,0.185,0.608,0.115,0.0934,-0.794 (inactive),0.629,-0.119,-0.521,1.07 (inactive),-0.509 (inactive),-0.434 (inactive),-0.141,0.657 (inactive),-0.128,0.102,0.498,-0.0564
